An excerpt weighted towards active compounds, which were near 2% of everything screened.
Neddylation inh: cullin neddylation inhibition; actives 0.58% (n = 360,000); inhibition, % at 25 µM; TR-FRET cullin neddylation, biochemical; P61081+Q13564; in the data active = inhibition above about 36%
ARNT-TACC3 inh: disruptors of human ARNT/TACC3 interaction. Q9Y6A5. AlphaScreen His-ARNT PAS-B/GST-TACC3 binding, luminescence; TACC3 fragment carries E629A point mutation. inhibition, % at 9.99 µM. actives 0.66% (n = 390,000);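 active = mean inhibition of replicates at least 50% and at least half of replicates each reaching 50%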
DAGLB inhibitor: blocks human DAGLB lipase activity; Q8NCG7; HEK293T DAGLB membrane lysate, EnzChek fluorogenic substrate; inhibition, % at 5.17 µM; actives 0.059% (n = 340,000); AID 504411; in the data active = inhibition above about 34%
Target sequence (Q8NCG7 whole entry, looked up): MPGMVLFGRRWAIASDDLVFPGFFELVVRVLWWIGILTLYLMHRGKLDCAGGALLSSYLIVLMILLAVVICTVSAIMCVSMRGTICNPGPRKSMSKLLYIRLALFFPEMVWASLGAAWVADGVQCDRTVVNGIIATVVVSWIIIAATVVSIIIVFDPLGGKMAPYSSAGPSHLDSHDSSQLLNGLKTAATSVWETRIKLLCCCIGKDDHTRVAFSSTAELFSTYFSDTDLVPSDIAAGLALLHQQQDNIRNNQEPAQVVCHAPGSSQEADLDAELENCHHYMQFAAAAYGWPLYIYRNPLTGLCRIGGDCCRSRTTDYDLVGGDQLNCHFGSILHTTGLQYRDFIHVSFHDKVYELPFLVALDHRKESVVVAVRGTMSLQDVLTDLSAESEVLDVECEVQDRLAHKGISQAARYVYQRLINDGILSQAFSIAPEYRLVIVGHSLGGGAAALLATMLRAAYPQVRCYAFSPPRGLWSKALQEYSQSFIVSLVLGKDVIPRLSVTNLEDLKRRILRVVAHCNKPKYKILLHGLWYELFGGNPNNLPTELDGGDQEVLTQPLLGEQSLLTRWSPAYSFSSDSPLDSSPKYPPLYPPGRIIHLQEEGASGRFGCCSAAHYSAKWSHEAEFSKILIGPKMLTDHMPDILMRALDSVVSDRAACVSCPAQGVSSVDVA
NadD inh: blocks S. aureus nicotinate mononucleotide adenylyltransferase | actives 0.78% (n = 360,000) | purified NadD enzyme, colorimetric absorbance read-out | inhibition, % at 20 µM; in the data active = inhibition above about 26%
sPLA2-III inh: Blocks human group III sPLA2 activity. actives 0.56% (n = 370,000). QFRET BODIPY PC-A2 liposome hydrolysis, fluorescence. inhibition, % at 12.2 µM. Q9NZ20. AID 743126;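 active = inhibition above mean plus 3 SD of compounds lying within the high and low control bounds, cut at about 19% in these data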
ARNT Alpha ctr-1: AlphaScreen artifact in ARNT/TACC3 counter-screen | actives 50% (n = 1,200) | AID 651705 | shares compounds with ARNT-TACC3 inh | His-ARNT PASB-GST AlphaScreen artifact counter-screen, luminescence | AC50, µM (series often up to 68 µM);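 active = every separate test run was called active for a drop in luminescence, with AC50 within twice the top valid dose, actives reach about 71 µM in these data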
ARNT Alpha ctr-2: AlphaScreen artifact flagged for ARNT-TACC3 inhibitors; actives 70% (n = 45); shares compounds with ARNT-TACC3 inh; Dual-tagged His-ARNT PASB-GST AlphaScreen artifact counter-screen; AC50, µM; AID 720564;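 active = luminescence drop, with half-maximal potency fitted within twice the sample's top valid dose, cut at about 70 µM in these data; inactive = the rest, including signal moving the wrong way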
Hits are given with their value; . = inactive; / = no result shown.

SMILES	Neddylation inh	ARNT-TACC3 inh	DAGLB inhibitor	NadD inh	sPLA2-III inh	ARNT Alpha ctr-1	others
O=C(Nc1nnc(-c2cccs2)o1)c1ccc(S(=O)(=O)N2CCOCC2)cc1	.	45	.	.	.	34µM
O=C(Nc1nnc(-c2ccncc2)o1)c1ccccc1	.	52	.	.	.	.
COc1cc2c(cc1OC)C(Cc1ccccc1[N+](=O)[O-])=NCC2	.	39.3	.	.	.	.
O=C(CSc1cccc2cccnc12)Nc1ccc(S(=O)(=O)N2CCOCC2)cc1	/	74	.	.	.	33µM
O=C(Nc1nnc(C2=COCCO2)o1)c1ccc(S(=O)(=O)N2CCCCC2)cc1	.	.	.	.	.	/	ARNT Alpha ctr-2=.
CCc1cc2c(=O)[nH]c(-c3ccccn3)nc2s1	/	76	.	.	.	51µM	ARNT Alpha ctr-2=17
O=C(N/N=C/c1ccc(Cl)cc1Cl)c1cccc(N2CCCC2=O)c1	.	/	.	.	.	/
COc1ccc(NC(=O)N(C)C[C@@H]2Oc3ncc(C#Cc4ccc(F)cc4)cc3C(=O)N([C@H](C)CO)C[C@@H]2C)cc1	/	.	/	/	/	/
O=S(=O)(c1cccc2cccnc12)N1CCN(Cc2ccc(OCCO)cc2)CC1	/	64.2	/	/	/	51.4µM
COCCCN=Cc1c(-c2ccccc2)[nH]n(-c2nc3ccccc3s2)c1=O	.	57.6	.	.	.	.
O=S(=O)(NC1CCN(Cc2ccc(OCCO)cc2)CC1)c1cccc2cccnc12	/	112.9	/	/	/	24.8µM
O=S(=O)(N[C@H]1CC[C@@H](CCn2cc(-c3ccccn3)nn2)O[C@@H]1CO)c1cccc(F)c1	/	68	/	/	/	34µM
CC(C)NC(=O)N1C[C@@H]2[C@H](c3ccccc31)[C@@H](CO)N2C(=O)Nc1ccccc1	/	.	/	/	/	/
CC(C)NC(=O)N[C@H]1C=C[C@H](CC(=O)NCCCN(C)C)O[C@@H]1CO	/	.	/	/	/	/
O=C(Cn1cnc([N+](=O)[O-])n1)N/N=C/c1cc(Cl)ccc1O	.	58.0	.	.	.	70.4µM
CN(C)CC#Cc1ccc([C@H]2[C@@H](CO)N3CCCCN(C(=O)C4CC4)C[C@H]23)cc1	/	.	/	/	/	/
Cc1ccc(-n2c(-c3ccc(Br)cc3)c[n+]3c2CCc2ccc4cccnc4c2-3)cc1	.	58.8	.	.	.	.
CCOC(=O)N1CCN(S(=O)(=O)c2ccc(C(=O)Nc3nnc(C4CC4)o3)cc2)CC1	.	61	.	.	.	.
c1ccc(-c2nn[nH]n2)nc1	.	67	.	.	.	53µM
CC1CCN(S(=O)(=O)c2ccc(C(=O)Nc3nnc(-c4ccno4)o3)cc2)CC1	/	/	/	/	/	/	ARNT Alpha ctr-2=.
O=C(/C=C(\O)c1ccccc1)C(=O)NNC(=O)c1ccccc1[N+](=O)[O-]	.	.	.	.	.	/
CS(=O)(=O)c1cccc(C(=O)Nc2nnc(C3=COCCO3)o2)c1	.	59	.	.	.	.
O=C(Nc1nccs1)c1cnccn1	.	51	.	.	.	.
CCOC(=O)CSc1cccc2cccnc12	/	57	.	.	.	9.3µM
CC(C)C[C@H]1CN([C@@H](Cc2ccc(O)cc2)CN2CCC[C@@H]2CN2C(=O)C(=O)NC[C@@H]2Cc2ccccc2)C(=O)C(=O)N1CC1CCCCCC1	.	.	.	.	.	/
SMILES	Neddylation inh	ARNT-TACC3 inh	DAGLB inhibitor	NadD inh	sPLA2-III inh	ARNT Alpha ctr-1	others
CCOc1ccccc1Nc1nc(N)nc(CN(C)C2CCCCC2)n1	.	62.7	.	.	.	.
O=C(NNc1ccccn1)C(=O)NNS(=O)(=O)c1ccc(Cl)cc1	.	58	.	.	.	.
CC(C)CC#Cc1ccc2c(c1)O[C@@H](CN(C)C(=O)Nc1ccccc1F)[C@H](C)CN([C@@H](C)CO)S2(=O)=O	/	.	/	/	/	/
Cc1ccc(C)c(NC(=S)NCc2ccccc2)c1	.	.	.	.	.	/
O=S(=O)(N[C@H]1CC[C@H](CCn2cc(-c3ccccn3)nn2)O[C@H]1CO)c1cccc(F)c1	/	67	/	/	/	43µM
Cc1[nH]n(-c2ccccc2)c(=O)c1N=Nc1cccc([N+](=O)[O-])c1	.	.	.	.	.	/
CC1CCN(S(=O)(=O)c2ccc(C(=O)Nc3nnc(C4=COCCO4)o3)cc2)CC1	.	62	.	.	.	.	ARNT Alpha ctr-2=.
O=S(=O)(N[C@H]1CC[C@H](CCn2cc(-c3ccccn3)nn2)O[C@@H]1CO)c1cccc(F)c1	/	78	/	/	/	34µM
CC(C)NC(=O)Nc1ccc2c(c1)C(=O)N(C)[C@@H]1CC[C@H](CC(=O)NCC(F)(F)F)O[C@H]1CO2	/	.	/	/	/	/
COc1cc(CNCc2ccccn2)ccc1OCc1ccccc1Cl	.	.	.	.	.	/
CC(=O)C1=C(C)NC(SCC(=O)Nc2nc3ccccc3s2)=C(C#N)C1c1ccc(Cl)cc1 (configuration not stated)	.	/	.	.	.	/
COC(=O)c1[nH]c2cccc(OC)c2c1NC(=O)CCN1CCC(C)CC1	/	.	.	.	.	/
Cc1[nH]n(-c2ccccc2)c(=O)c1C(c1ccc(O)c([N+](=O)[O-])c1)c1c(C)[nH]n(-c2ccccc2)c1=O	.	10.3	.	.	.	.
Cc1cc(C(=O)N/N=C/c2c(CO)cnc(C)c2O)c2ccccc2n1	.	61	.	.	.	20µM
COc1cc(CNCC(C)C)c(Br)cc1OCC(=O)NCc1ccccc1	.	.	.	.	.	/
OCC1CCN(c2nc(-c3ccccn3)nnc2-c2ccccc2)CC1	/	/	/	/	/	2.84µM
NS(=O)(=O)c1ccc2c(c1)C(=NO)c1cc(S(N)(=O)=O)ccc1-2	.	.	.	.	.	/
Cc1cc(C(=O)Nc2ccc3c(c2)C(=O)N(C)[C@@H]2CC[C@@H](CC(=O)NC4CCCC4)O[C@H]2CO3)no1	/	.	/	/	/	/
c1ccc(-c2n[nH]c(-c3ccccn3)n2)nc1	.	60	.	.	.	7.5µM
CN(C)/N=C/c1c(O)ccc2ccccc12	.	.	.	.	.	/
C[C@@H]1CN([C@@H](C)CO)C(=O)Cc2cc(NS(=O)(=O)c3cccs3)ccc2O[C@@H]1CN(C)C(=O)NC1CCCCC1	/	.	/	/	/	/
c1ccc(-c2cn(C[C@H]3CC[C@@H]([C@@H]4CC[C@H](Cn5cc(-c6ccccn6)nn5)O4)O3)nn2)nc1	.	66	.	.	.	11µM
CCc1ccc(/C=N/NC(=O)c2cc(-c3ccccc3OC)nc3ccccc23)s1	.	.	.	.	.	/
c1ccc(-c2nnc(-c3ccccn3)nc2N2CCC(C3CCCCC3)C2)cc1 (configuration not stated)	/	/	/	/	/	5.28µM
Nc1[nH]n(-c2ccccc2)c(=O)c1N=Nc1ccccc1[N+](=O)[O-]	.	.	.	.	.	/
N[C@@H]1CC[C@@H](CCn2cc(-c3ccccn3)nn2)O[C@H]1CO	/	76	/	/	/	3.8µM
Cc1ccc(S(=O)(=O)Nc2ccc3c(c2)C(=O)N([C@@H](C)CO)C[C@@H](C)[C@@H](CN(C)C(=O)NC2CCCCC2)O3)cc1	/	.	/	/	/	/
CCCN(C)C[C@@H]1Oc2ncc(C#CCC(C)C)cc2C(=O)N([C@@H](C)CO)C[C@H]1C	/	37.4	/	/	/	.
C[C@H](CO)N1C[C@H](C)[C@@H](CN(C)CC2CCCCC2)Oc2ccc(NC(=O)NC3CCCCC3)cc2CC1=O	/	.	/	/	/	/
